PubChem BioAssay (EPA / NIEHS)
Calls of active or inactive are those of the source. Rule for the calls: active = hit-call score of the fitted dose curve at least 0.9, where 1 is the maximum; inactive = score below 0.9.

How the values were obtained:
Settings in all cases: mRNA level, 48 h; actives raise or lower the signal
[1] = read-out: Cyclin D2 (CCND2), CCND2 (gene 894); experiment: LTEA_HepaRG_CCND2: Life Technologies and Expression Analysis (LTEA) Assay for Cyclin D2 (CCND2) using HepaRG (AID 2283449)
Method in brief: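 Read-out is CCND2 mRNA level measured by qRT-PCR in human HepaRG liver cells and normalised to three housekeeping genes. Chemicals were applied for 48 h at up to 100 uM, with gain or loss fitted relative to 0.5% DMSO.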

[2] = read-out: Cyclin Dependent Kinase Inhibitor 1A (CDKN1A), CDKN1A (gene 1026); experiment: LTEA_HepaRG_CDKN1A: Life Technologies and Expression Analysis (LTEA) Assay for Cyclin Dependent Kinase Inhibitor 1A (CDKN1A) using HepaRG (AID 2283450)
Method in brief: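 Differentiated human HepaRG cells, pre-cultured 48 h, were exposed in duplicate for 48 h in serum-free induction medium to eight half-log concentrations up to 100 uM (0.5% DMSO). CDKN1A mRNA was measured by qRT-PCR, normalized to ACTB/GAPDH/POLR2A, bidirectionally fitted versus DMSO.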

[3] = read-out: Cyclin D1 (CCND1), CCND1 (gene 595); experiment: LTEA_HepaRG_CCND1: Life Technologies and Expression Analysis (LTEA) Assay for Cyclin D1 (CCND1) using HepaRG (AID 2283451);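 for AC50: TaqMan qRT-PCR transcript level normalised to ACTB GAPDH and POLR2A housekeeping genes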
Method in brief: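 Differentiated human HepaRG cells in serum-free induction medium were exposed 48 h to eight half-log concentrations up to 100 uM in 0.5% DMSO; mRNA quantified by TaqMan qRT-PCR, normalized to ACTB, GAPDH, POLR2A, fitted bidirectionally versus DMSO.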

[4] = read-out: catalase (CAT), CAT (gene 847); experiment: LTEA_HepaRG_CAT: Life Technologies and Expression Analysis (LTEA) Assay for catalase (CAT) using HepaRG (AID 2283452);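 for AC50: TaqMan qRT-PCR signal normalized to ACTB GAPDH and POLR2A housekeeping genes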
Method in brief: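 Expression of CAT was quantified by TaqMan qRT-PCR with ACTB/GAPDH/POLR2A normalization after 48 h chemical exposure of HepaRG. Eight-point half-log series, top 100 uM, in 0.5% DMSO; gain or loss fitted against vehicle.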

[5] = read-out: flavin-containing dimethylaniline monooxygenases 3 (FMO3), FMO3 (gene 2328); experiment: LTEA_HepaRG_FMO3: Life Technologies and Expression Analysis (LTEA) Assay for flavin-containing dimethylaniline monooxygenases 3 (FMO3) using HepaRG (AID 2283453);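 for AC50: FMO3 transcript by TaqMan qRT-PCR normalized to ACTB GAPDH and POLR2A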
Method in brief: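 HepaRG, 48 h exposure, 8-pt half-log series from 100 uM, 0.5% DMSO vehicle, duplicates; FMO3 transcript by Fluidigm TaqMan qRT-PCR, housekeeping-normalized; gain/loss fit vs DMSO.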

[6] = read-out: Cytochrome P450 (CYP1A1), CYP1A1 (gene 1543); experiment: LTEA_HepaRG_CYP1A1: Life Technologies and Expression Analysis (LTEA) Assay for Cytochrome P450 (CYP1A1) using HepaRG (AID 2283454)
Method in brief: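 Differentiated HepaRG cells in serum-free induction medium were exposed in duplicate for 48 h to eight half-log concentrations up to 100 uM in 0.5% DMSO. CYP1A1 mRNA was quantified by TaqMan qRT-PCR, normalized to ACTB, GAPDH and POLR2A.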

[7] = read-out: CFLAR gene, CFLAR (gene 8837); experiment: LTEA_HepaRG_CFLAR: Life Technologies and Expression Analysis (LTEA) Assay for CFLAR gene using HepaRG (AID 2283455)
Method in brief: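 HepaRG, 48 h exposure, 8-pt conc-response (100 uM top, half-log), 0.5% DMSO vehicle, duplicates. CFLAR expression by qRT-PCR; ACTB/GAPDH/POLR2A normalization; gain or loss fit vs DMSO baseline.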

[8] = read-out: Forkhead box O1 (FOXO1), FOXO1 (gene 2308); experiment: LTEA_HepaRG_FOXO1: Life Technologies and Expression Analysis (LTEA) Assay for Forkhead box O1 (FOXO1) using HepaRG (AID 2283456)
Method in brief: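 Readout is FOXO1 transcript level by multiplexed qRT-PCR against three housekeeping genes, curve-fitted in both directions relative to 0.5% DMSO vehicle. Human HepaRG cultures received chemicals for 48 h, up to 100 uM in half-log steps.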

[9] = read-out: growth arrest and DNA damage 45 (GADD45A), GADD45A (gene 1647); experiment: LTEA_HepaRG_GADD45A: Life Technologies and Expression Analysis (LTEA) Assay for growth arrest and DNA damage 45 (GADD45A) using HepaRG (AID 2283458)
Method in brief: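 Differentiated HepaRG cells were exposed in duplicate for 48 h in serum-free induction medium to 8-point half-log concentrations up to 100 uM in 0.5% DMSO. GADD45A mRNA was measured by TaqMan qRT-PCR, normalized to ACTB, GAPDH and POLR2A, with bidirectional fitting versus DMSO.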

Row | SMILES | outcome [1] | outcome [2] | outcome [3] | outcome [4] | outcome [5] | AC50 [6] | outcome [7] | outcome [8] | outcome [9] | outcome [6] | AC50 [3] | AC50 [5] | AC50 [8] | AC50 [2] | AC50 [4] | AC50 [9]
1 | CC[C@H]1CC[C@H](NCc2cc3c(cc2OC)[C@H]2C[C@H]2C(=O)N3C)[C@H](c2ccccc2)N1 | inactive | inactive | inactive | inactive | inactive | 37.6 µM (active) | inactive | inactive | inactive |  |  |  |  |  |  | 
2 | CCCCCCc1ccc(O)cc1O | inactive | inactive | inactive | inactive | inactive | 77.7 µM (active) | inactive | inactive | inactive |  |  |  |  |  |  | 
3 | CC(C)CCO | inactive | inactive | inactive | inactive | inactive |  | inactive | inactive | inactive | inactive |  |  |  |  |  | 
4 | CC(C)c1cccc(C(C)C)c1N1C(=O)c2ccc(O)cc2C1=O | inactive | inactive |  | inactive |  | 63.1 µM (active) | inactive |  | inactive |  | 82.4 µM (active) | 84.1 µM (active) | 83.9 µM (active) |  |  | 
5 | CNCc1ccc(NC(=O)c2c[nH]c3c2C(=O)CCC3)cc1 | inactive | inactive | inactive | inactive | inactive | 73.8 µM (active) | inactive | inactive | inactive |  |  |  |  |  |  | 
6 | C1N2CN3CN1CN(C2)C3 | inactive | inactive | inactive | inactive | inactive | 51 µM (active) | inactive | inactive | inactive |  |  |  |  |  |  | 
7 | O=P(OC(CCl)CCl)(OC(CCl)CCl)OC(CCl)CCl | inactive |  | inactive |  |  | 13.1 µM (active) | inactive | inactive |  |  |  | 63.8 µM (active) |  | 90.8 µM (active) | 50 µM (active) | 0.21 µM (active)
8 | C[C@](N)(Cc1ccc(O)c(O)c1)C(=O)O | inactive | inactive | inactive | inactive | inactive | 71.6 µM (active) | inactive | inactive | inactive |  |  |  |  |  |  | 
9 | Nc1cccc(N)c1 | inactive | inactive | inactive | inactive | inactive | 50 µM (active) | inactive | inactive | inactive |  |  |  |  |  |  | 
10 | CC(C)CCCCCCOC(=O)c1ccc(C(=O)OCCCCCCC(C)C)c(C(=O)OCCCCCCC(C)C)c1 | inactive | inactive | inactive | inactive | inactive | 50 µM (active) | inactive | inactive | inactive |  |  |  |  |  |  | 
11 | CC1=CC(=O)CC(C)(C)C1 | inactive | inactive | inactive | inactive | inactive |  | inactive | inactive | inactive | inactive |  |  |  |  |  | 
12 | CN(C)c1ccc(Cc2ccc(N(C)C)cc2)cc1 | inactive | inactive | inactive | inactive |  | 13.2 µM (active) | inactive | inactive | inactive |  |  | 83.1 µM (active) |  |  |  | 
13 | O=C1CCCCCN1 | inactive | inactive | inactive | inactive | inactive |  | inactive | inactive | inactive | inactive |  |  |  |  |  | 
14 | CC(=O)OC[C@H]1O[C@@](COC(C)=O)(O[C@H]2O[C@H](COC(C)=O)[C@@H](OC(C)=O)[C@H](OC(C)=O)[C@H]2OC(C)=O)[C@@H](OC(C)=O)[C@@H]1OC(C)=O | inactive | inactive | inactive | inactive | inactive | 47.5 µM (active) | inactive | inactive | inactive |  |  |  |  |  |  | 
15 | COc1ccc(-n2nc(C(F)F)cc2-c2ccc(S(C)=O)cc2)cc1 (stereo not given) | inactive | inactive | inactive | inactive | inactive | 60.3 µM (active) | inactive | inactive | inactive |  |  |  |  |  |  | 
